Whole data set: some 8,300 sequences, median “log2 fold change of degron read counts, EGFP-low vs EGFP+ sorted cells (limma voom), compound-induced degradation” near -1.1, cut for the highest 2% near 3.2. The list comes from a sample in which the highest values are over-represented; it also holds similar and randomly drawn sequences.
T1: CRBN, Q96SW2
T1 chain: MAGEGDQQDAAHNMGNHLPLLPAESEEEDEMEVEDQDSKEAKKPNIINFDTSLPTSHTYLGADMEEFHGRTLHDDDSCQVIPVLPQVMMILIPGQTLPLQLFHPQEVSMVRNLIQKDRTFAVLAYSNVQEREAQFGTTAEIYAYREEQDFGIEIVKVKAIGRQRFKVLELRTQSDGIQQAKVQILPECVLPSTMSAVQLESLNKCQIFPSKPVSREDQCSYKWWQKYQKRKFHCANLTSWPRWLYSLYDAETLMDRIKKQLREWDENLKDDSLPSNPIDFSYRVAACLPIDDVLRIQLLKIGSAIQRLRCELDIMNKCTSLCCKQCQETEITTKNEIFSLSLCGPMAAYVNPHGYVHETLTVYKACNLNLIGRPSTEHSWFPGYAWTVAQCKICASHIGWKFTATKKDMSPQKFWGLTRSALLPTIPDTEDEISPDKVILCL


Target: T1, CRBN, Q96SW2
Assay: log2 fold change of degron read counts, EGFP-low vs EGFP+ sorted cells (limma voom), compound-induced degradation; higher = more compound-induced degradation of the degron-EGFP fusion; degrons are variants of IKZF1/3 zinc finger 2; compound dose not given here
Settings: Jurkat, 18 h
[1] = compound: compound 19 (5-tert-butyl-thalidomide)
[2] = compound: compound 22 (5-morpholino-thalidomide)
[3] = compound: compound 33 (diphenyl IMiD analogue)
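Also: pooled lentiviral library of zinc finger degron-EGFP fusions in mCherry-positive Jurkat cells, FACS-sorted after compound exposure, with degron abundance counted by next-generation sequencing.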

Row | Sequence | log2 fold change of degron read counts [1] | log2 fold change of degron read counts [2] | log2 fold change of degron read counts [3] | log2 fold change of degron read counts (compound: thalidomide)
1 | LQCEICGFSCTQKGNLLRHIKL [46L_47Q_49E_50I_52G_53F_54S_55C_67L_, Q9UKT9] | 2.41 | 1.96 | 1.77 | 3.58
2 | LHCEICGFSCTQKGNLLRHIKL [46L_47H_49E_50I_52G_53F_54S_55C_67L_, Q9UKT9] | 3.19 | 3.16 | 2.27 | 2.44
3 | LSCEICGFSCTQKGNLLRHIKL [46L_47S_49E_50I_52G_53F_54S_55C_67L_, Q9UKT9] | 2.75 | 2.53 | 1.7 | 1.8
4 | LNCEICGFSCTQKGNLLRHIKL [46L_47N_49E_50I_52G_53F_54S_55C_67L_, Q9UKT9] | 1.58 | -0.0234 | -0.0305 | 0.742
5 | LVCEICGFSCTQKGNLLRHIKL [46L_47V_49E_50I_52G_53F_54S_55C_67L_, Q9UKT9] | 2.39 | 3.11 | 2.52 | 3.33
6 | LRCEICGFSCTQKGNLLRHIKL [46L_47R_49E_50I_52G_53F_54S_55C_67L_, Q9UKT9] | 2.23 | 1.56 | 2.62 | 2.99
7 | LECEICGFSCTQKGNLLRHIKL [46L_47E_49E_50I_52G_53F_54S_55C_67L_, Q9UKT9] | 0.457 | -1.92 | 1.25 | 2.46
8 | LWCEICGFSCTQKGNLLRHIKL [46L_47W_49E_50I_52G_53F_54S_55C_67L_, Q9UKT9] | 3.66 | 3.79 | 3.08 | 1.89
9 | LLCEICGFSCTQKGNLLRHIKL [46L_47L_49E_50I_52G_53F_54S_55C_67L_, Q9UKT9] | 1.68 | -0.0296 | 1.49 | 2.43
10 | LGCEICGFSCTQKGNLLRHIKL [46L_47G_49E_50I_52G_53F_54S_55C_67L_, Q9UKT9] | 1.24 | 0.532 | -0.284 | -0.251
11 | LACEICGFSCTQKGNLLRHIKL [46L_47A_49E_50I_52G_53F_54S_55C_67L_, Q9UKT9] | 3.41 | 2.96 | 0.73 | 1.55
12 | LDCEICGFSCTQKGNLLRHIKL [46L_47D_49E_50I_52G_53F_54S_55C_67L_, Q9UKT9] | 0.356 | -1.04 | -1.04 | -0.00753
13 | FLCDICGACFTQKGNLLRHIKL [46F_47L_49D_50I_52G_53A_54C_55F_67L_, Q9UKT9] | -0.48 | -1.68 | 0.21 | -0.568
14 | FTCNQCGRMFTQKGNLLRHIKL [46F_47T_49N_50Q_52G_53R_54M_55F_67L_, Q9UKT9] | -2.42 | -2.23 | -3.36 | -2.15
15 | FKCPVCGANFTQKGNLLRHIKL [46F_47K_49P_50V_52G_53A_54N_55F_67L_, Q9UKT9] | -1.23 | -1.7 | -1.75 | -0.842
16 | FFCNVCGASFTQKGNLLRHIKL [46F_47F_49N_50V_52G_53A_54S_55F_67L_, Q9UKT9] | 0.714 | 1.8 | 0.537 | -0.573
17 | FWCNVCGATFTQKGNLLRHIKL [46F_47W_49N_50V_52G_53A_54T_55F_67L_, Q9UKT9] | -0.873 | 1.95 | 0.03 | -1.73
18 | FVCEICGHWFTQKGNLLRHIKL [46F_47V_49E_50I_52G_53H_54W_55F_67L_, Q9UKT9] | -4.05 | -5.4 | -3.27 | -3.37
19 | FCCNVCGAIFTQKGNLLRHIKL [46F_47C_49N_50V_52G_53A_54I_55F_67L_, Q9UKT9] | -0.872 | -0.605 | 1.29 | -0.21
20 | FRCDVCGAKFTQKGNLLRHIKL [46F_47R_49D_50V_52G_53A_54K_55F_67L_, Q9UKT9] | -1.66 | -1.94 | -0.967 | -0.732
21 | FFCEICGHQFTQKGNLLRHIKL [46F_47F_49E_50I_52G_53H_54Q_55F_67L_, Q9UKT9] | -2.47 | -1.41 | -2.03 | -3.11
22 | FCCPVCGAYFTQKGNLLRHIKL [46F_47C_49P_50V_52G_53A_54Y_55F_67L_, Q9UKT9] | 0.773 | 0.428 | 1.38 | 0.899
23 | LFCEICGFSCTQKGNLLRHIKL [46L_47F_49E_50I_52G_53F_54S_55C_67L_, Q9UKT9] | 3.66 | 3.51 | 2.53 | 2.79
24 | LCCEICGFSCTQKGNLLRHIKL [46L_47C_49E_50I_52G_53F_54S_55C_67L_, Q9UKT9] | 2.55 | 2.37 | 1.93 | 2.56
25 | LTCEICGFSCTQKGNLLRHIKL [46L_47T_49E_50I_52G_53F_54S_55C_67L_, Q9UKT9] | 2.45 | 3.22 | 2.39 | 3.2
26 | LICEICGFSCTQKGNLLRHIKL [46L_47I_49E_50I_52G_53F_54S_55C_67L_, Q9UKT9] | 1.33 | 3.02 | 2.39 | 3.24
27 | LMCEICGFSCTQKGNLLRHIKL [46L_47M_49E_50I_52G_53F_54S_55C_67L_, Q9UKT9] | 1.25 | 2.14 | 2.59 | 2.36
28 | LKCEICGFSCTQKGNLLRHIKL [46L_47K_49E_50I_52G_53F_54S_55C_67L_, Q9UKT9] | 1.07 | -1.26 | -1.41 | 0.762
29 | LYCEICGFSCTQKGNLLRHIKL [46L_47Y_49E_50I_52G_53F_54S_55C_67L_, Q9UKT9] | 3.63 | 3.7 | 3.1 | 2.45

From the supplement of paper PMC12645437, “Orthogonal IMiD-Degron Pairs Induce Selective Protein Degradation in Cells” (ACS Chemical Biology, 2025)
